Among the data in ChEMBL document CHEMBL1961873, “Compounds: GSK PKIS; Assays: Nanosyn kinase panel” (2012) are inhibition values, retold here.

Experiment [1] concerns the target Sphingosine kinase 1 (Homo sapiens) (UniProt Q9NYA1). The following applies: at 1 µM.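 Further: mean SPHK1 inhibition value reported from the GSK PKIS kinase panel screen.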
Experiment [2] deals with T1, Sphingosine kinase 2 (Homo sapiens) (UniProt Q9NRA0).
T1 sequence (whole entry): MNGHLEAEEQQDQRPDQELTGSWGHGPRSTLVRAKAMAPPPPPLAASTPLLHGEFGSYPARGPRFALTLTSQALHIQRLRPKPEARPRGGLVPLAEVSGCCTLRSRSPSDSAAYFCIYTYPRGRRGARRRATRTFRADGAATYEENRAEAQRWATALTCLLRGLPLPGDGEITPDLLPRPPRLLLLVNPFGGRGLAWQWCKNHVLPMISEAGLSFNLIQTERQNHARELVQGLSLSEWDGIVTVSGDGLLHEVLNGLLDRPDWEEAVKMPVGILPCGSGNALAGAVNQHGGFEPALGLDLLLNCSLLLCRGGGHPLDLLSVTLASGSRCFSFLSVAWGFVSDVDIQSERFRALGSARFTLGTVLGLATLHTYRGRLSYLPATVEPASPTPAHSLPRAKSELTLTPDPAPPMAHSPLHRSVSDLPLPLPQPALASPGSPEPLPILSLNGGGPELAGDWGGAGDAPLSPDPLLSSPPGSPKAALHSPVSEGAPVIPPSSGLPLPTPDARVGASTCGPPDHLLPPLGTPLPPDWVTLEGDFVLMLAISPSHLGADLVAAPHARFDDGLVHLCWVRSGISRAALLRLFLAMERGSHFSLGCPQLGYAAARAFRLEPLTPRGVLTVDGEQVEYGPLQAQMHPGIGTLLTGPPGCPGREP
The following applies: at 0.1 µM.

Experiment [3] addresses T1, Sphingosine kinase 2 (Homo sapiens). The following applies: at 1 µM.
The target of experiment [4] is Casein kinase II subunit alpha (Homo sapiens) (UniProt P68400). Particulars: at 0.1 µM.
Experiment [5] shares this target. Particulars: at 1 µM.
Experiment [6] has as its target T2, Inhibitor of nuclear factor kappa-B kinase subunit alpha (Homo sapiens) (UniProt O15111).
T2 sequence (whole entry): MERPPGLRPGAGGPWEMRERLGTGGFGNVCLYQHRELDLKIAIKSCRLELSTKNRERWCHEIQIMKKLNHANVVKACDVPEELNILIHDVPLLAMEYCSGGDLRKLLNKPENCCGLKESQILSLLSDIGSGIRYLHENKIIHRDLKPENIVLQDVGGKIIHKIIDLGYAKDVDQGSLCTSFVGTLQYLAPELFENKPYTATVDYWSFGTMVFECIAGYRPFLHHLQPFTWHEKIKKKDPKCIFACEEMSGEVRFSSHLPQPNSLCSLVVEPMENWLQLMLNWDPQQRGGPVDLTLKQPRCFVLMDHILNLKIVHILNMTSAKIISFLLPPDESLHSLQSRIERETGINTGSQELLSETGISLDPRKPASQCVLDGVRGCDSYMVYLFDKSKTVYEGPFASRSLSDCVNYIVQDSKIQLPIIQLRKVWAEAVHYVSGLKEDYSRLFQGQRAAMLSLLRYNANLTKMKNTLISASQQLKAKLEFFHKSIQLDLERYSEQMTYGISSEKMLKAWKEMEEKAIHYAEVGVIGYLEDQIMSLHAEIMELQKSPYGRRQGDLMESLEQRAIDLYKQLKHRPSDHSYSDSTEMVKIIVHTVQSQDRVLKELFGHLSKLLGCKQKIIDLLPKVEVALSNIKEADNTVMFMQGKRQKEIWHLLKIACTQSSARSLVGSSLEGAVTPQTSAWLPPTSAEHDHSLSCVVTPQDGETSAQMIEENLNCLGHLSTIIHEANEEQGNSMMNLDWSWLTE
Particulars: at 0.1 µM.

In experiment [7] the target is T2, Inhibitor of nuclear factor kappa-B kinase subunit alpha (Homo sapiens). Particulars: at 1 µM.
For experiment [8], the target named is T3, Inhibitor of nuclear factor kappa-B kinase subunit beta (Homo sapiens) (UniProt O14920).
T3 sequence (whole entry): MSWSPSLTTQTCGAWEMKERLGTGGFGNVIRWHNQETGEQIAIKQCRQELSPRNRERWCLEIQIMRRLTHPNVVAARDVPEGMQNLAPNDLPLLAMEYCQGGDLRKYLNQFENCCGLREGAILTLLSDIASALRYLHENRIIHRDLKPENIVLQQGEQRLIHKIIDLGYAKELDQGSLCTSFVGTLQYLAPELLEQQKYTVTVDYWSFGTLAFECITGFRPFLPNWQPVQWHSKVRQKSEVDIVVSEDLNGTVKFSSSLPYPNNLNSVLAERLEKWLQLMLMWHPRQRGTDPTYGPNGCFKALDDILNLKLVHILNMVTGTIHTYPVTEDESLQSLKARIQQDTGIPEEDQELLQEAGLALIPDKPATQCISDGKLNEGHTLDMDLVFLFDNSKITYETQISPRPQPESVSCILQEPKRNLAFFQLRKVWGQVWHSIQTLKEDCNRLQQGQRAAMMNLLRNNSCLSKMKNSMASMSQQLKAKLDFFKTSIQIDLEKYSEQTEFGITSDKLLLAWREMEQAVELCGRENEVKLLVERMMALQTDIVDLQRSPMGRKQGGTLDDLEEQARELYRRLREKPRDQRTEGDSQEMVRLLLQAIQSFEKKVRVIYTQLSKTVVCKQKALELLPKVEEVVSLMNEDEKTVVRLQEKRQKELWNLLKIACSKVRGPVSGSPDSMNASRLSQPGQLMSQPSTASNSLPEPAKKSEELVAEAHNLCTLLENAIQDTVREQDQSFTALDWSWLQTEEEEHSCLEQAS
Particulars: at 0.1 µM.

In experiment [9] the target is T3, Inhibitor of nuclear factor kappa-B kinase subunit beta (Homo sapiens). Particulars: at 1 µM.
In experiment [10] the target is T4, Inhibitor of nuclear factor kappa-B kinase subunit epsilon (Homo sapiens) (UniProt Q14164).
T4 sequence (whole entry): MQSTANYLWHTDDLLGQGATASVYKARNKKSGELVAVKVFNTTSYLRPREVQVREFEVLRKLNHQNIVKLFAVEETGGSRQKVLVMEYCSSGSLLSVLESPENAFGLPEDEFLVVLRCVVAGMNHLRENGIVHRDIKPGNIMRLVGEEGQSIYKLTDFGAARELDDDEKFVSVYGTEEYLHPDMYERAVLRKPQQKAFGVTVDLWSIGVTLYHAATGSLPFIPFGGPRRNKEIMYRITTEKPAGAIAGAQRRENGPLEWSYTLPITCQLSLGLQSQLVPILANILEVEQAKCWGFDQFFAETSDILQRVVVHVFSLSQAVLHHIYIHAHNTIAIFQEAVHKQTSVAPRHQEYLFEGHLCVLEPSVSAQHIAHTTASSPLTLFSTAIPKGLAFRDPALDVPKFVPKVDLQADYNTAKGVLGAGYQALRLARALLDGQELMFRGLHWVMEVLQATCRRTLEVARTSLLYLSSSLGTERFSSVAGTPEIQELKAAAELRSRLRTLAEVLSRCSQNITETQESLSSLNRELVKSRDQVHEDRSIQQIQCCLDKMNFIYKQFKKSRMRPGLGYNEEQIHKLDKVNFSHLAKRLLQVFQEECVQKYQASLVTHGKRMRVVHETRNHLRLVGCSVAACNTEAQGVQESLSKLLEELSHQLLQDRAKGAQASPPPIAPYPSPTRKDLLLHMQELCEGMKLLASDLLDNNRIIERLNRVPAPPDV
The following applies: at 0.1 µM.

Experiment [11] has as its target T4, Inhibitor of nuclear factor kappa-B kinase subunit epsilon (Homo sapiens). Particulars: at 1 µM.
Experiment [12] addresses T5, Serine/threonine-protein kinase Nek1 (Homo sapiens) (UniProt Q96PY6).
T5 sequence (whole entry): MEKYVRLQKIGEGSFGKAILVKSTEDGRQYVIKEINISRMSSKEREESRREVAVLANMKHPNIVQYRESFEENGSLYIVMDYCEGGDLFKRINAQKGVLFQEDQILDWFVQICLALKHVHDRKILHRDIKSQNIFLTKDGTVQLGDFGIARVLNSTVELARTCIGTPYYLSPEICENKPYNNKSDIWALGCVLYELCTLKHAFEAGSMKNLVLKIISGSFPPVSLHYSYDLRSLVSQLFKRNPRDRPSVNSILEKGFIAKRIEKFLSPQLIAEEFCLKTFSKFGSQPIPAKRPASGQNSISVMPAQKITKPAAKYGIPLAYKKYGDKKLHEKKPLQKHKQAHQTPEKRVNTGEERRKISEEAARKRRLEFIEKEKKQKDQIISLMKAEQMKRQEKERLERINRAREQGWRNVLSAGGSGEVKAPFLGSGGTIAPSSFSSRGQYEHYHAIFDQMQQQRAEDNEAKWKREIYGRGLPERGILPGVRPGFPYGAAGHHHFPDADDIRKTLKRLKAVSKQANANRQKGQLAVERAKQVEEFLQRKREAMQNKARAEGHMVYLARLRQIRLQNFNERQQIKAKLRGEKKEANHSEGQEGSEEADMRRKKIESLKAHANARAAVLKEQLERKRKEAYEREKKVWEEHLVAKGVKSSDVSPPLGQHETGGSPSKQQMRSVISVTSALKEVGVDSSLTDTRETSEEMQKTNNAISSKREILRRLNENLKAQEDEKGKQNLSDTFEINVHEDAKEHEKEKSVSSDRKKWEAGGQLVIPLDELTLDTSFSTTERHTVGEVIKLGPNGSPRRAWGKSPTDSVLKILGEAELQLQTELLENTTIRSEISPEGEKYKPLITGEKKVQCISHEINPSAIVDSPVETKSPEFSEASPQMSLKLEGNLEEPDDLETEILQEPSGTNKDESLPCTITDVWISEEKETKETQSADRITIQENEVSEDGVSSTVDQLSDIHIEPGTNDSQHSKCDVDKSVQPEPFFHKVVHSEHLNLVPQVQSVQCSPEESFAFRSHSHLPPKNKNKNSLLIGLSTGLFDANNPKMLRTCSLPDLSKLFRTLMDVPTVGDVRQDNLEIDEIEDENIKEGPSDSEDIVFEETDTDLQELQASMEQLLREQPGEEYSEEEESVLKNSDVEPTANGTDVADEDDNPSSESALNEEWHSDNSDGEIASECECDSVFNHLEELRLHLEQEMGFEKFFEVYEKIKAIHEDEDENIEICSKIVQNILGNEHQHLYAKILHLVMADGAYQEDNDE
The following applies: at 0.1 µM.

For experiment [13], the target named is T5, Serine/threonine-protein kinase Nek1 (Homo sapiens). The following applies: at 1 µM.
Experiment [14] has as its target T6, Serine/threonine-protein kinase Nek2 (Homo sapiens) (UniProt P51955).
T6 sequence (whole entry): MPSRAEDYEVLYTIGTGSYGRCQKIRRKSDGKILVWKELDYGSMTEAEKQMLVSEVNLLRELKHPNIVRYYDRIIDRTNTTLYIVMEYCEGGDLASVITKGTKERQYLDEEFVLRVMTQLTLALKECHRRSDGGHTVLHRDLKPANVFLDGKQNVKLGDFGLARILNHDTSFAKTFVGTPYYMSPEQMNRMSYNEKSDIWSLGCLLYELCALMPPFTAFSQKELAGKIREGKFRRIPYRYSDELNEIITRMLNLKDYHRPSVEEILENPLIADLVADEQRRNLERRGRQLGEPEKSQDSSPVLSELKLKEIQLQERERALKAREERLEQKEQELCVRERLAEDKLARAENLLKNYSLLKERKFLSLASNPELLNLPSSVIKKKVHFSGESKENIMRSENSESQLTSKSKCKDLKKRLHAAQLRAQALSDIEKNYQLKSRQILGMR
The following applies: at 0.1 µM.

Experiment [15] deals with T6, Serine/threonine-protein kinase Nek2 (Homo sapiens). The following applies: at 1 µM.
Experiment [16] addresses Serine/threonine-protein kinase Nek6 (Homo sapiens) (UniProt Q9HC98). The following applies: at 0.1 µM.
Experiment [17] shares this target. Particulars: at 1 µM.
The target in experiment [18] is Serine/threonine-protein kinase Nek7 (Homo sapiens) (UniProt Q8TDX7). Particulars: at 0.1 µM.
The target is the same in experiment [19]. The following applies: at 1 µM.
The target in experiment [20] is T7, Serine/threonine-protein kinase Nek9 (Homo sapiens) (UniProt Q8TD19).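 Further: reported value is the mean percent inhibition of NEK9.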
T7 sequence (whole entry): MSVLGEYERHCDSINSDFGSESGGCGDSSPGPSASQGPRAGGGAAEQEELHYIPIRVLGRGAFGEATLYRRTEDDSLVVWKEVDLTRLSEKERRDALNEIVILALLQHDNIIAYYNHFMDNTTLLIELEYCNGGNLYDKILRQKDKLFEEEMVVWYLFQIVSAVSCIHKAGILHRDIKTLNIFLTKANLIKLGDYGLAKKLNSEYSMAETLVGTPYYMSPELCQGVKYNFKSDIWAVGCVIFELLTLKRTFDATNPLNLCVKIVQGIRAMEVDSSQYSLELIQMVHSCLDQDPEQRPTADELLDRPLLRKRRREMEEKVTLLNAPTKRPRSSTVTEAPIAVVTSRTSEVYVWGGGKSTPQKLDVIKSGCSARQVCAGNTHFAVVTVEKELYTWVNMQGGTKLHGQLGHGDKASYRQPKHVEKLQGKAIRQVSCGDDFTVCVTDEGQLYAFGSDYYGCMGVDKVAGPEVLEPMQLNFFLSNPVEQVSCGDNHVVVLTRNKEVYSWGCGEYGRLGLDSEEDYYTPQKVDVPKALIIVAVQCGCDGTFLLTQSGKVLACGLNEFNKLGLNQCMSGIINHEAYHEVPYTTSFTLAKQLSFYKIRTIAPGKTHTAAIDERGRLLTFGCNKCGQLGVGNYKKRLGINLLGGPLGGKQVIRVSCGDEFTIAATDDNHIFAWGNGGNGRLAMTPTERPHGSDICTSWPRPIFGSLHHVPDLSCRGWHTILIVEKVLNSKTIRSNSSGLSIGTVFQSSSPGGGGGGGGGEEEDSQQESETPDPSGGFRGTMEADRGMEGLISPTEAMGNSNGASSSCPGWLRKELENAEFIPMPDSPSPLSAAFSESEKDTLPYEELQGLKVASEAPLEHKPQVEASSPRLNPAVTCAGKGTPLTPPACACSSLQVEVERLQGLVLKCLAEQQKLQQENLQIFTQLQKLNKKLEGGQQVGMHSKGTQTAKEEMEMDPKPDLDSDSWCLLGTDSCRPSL
The following applies: at 0.1 µM.

Sequence of Serine/threonine-protein kinase Nek6 (Homo sapiens) (Q9HC98 whole entry): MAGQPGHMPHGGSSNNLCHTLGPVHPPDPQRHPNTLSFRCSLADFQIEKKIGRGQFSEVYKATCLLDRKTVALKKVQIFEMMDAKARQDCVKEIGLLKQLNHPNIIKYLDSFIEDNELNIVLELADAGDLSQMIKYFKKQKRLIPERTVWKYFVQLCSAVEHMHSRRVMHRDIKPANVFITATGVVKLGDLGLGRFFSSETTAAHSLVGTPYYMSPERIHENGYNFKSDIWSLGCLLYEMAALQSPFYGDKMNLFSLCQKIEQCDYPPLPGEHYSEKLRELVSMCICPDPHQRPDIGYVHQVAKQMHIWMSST
Sequence of Serine/threonine-protein kinase Nek7 (Homo sapiens) (Q8TDX7 whole entry, looked up): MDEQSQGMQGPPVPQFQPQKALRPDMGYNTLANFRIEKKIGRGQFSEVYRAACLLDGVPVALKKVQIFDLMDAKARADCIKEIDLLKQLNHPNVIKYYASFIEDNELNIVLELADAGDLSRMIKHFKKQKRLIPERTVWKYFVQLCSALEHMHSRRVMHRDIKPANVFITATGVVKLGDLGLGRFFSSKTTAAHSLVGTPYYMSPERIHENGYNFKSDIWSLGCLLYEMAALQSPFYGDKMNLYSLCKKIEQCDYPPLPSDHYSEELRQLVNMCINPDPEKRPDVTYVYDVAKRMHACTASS
Sequence of Casein kinase II subunit alpha (Homo sapiens) (P68400 whole entry, looked up): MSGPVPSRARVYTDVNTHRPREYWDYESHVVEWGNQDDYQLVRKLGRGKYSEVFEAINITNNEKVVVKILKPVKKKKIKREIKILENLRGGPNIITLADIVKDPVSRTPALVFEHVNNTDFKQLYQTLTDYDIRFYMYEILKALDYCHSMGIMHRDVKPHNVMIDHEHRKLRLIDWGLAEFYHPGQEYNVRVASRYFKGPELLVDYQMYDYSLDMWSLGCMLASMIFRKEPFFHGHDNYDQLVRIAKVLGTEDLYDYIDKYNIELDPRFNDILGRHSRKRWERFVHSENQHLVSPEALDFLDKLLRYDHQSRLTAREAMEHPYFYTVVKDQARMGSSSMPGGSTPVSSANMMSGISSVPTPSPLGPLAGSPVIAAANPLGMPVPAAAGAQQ
Sequence of Sphingosine kinase 1 (Homo sapiens) (Q9NYA1 whole entry): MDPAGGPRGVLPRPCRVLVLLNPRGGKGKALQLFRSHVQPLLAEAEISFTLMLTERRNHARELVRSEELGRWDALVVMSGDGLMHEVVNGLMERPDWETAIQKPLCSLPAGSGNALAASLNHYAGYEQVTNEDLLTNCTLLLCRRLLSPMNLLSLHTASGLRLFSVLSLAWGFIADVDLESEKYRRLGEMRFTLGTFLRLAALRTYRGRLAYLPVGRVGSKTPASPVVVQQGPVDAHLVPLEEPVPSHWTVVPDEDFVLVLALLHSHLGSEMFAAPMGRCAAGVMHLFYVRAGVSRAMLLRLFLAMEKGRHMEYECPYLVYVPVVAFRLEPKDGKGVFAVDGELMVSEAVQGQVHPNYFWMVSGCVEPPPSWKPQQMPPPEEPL

Regarding `Nc1nc(-c2cccc(Cl)c2)c(-c2ccc3ncccc3n2)s1`, the inhibition in experiment [1] was -3.27%; in experiment [2] it was 0.78%; in experiment [3], 0.1%; in [4] it was 4.99%; in experiment [5] it was 15.3%; in experiment [6] it was 10.6%. The inhibition in [7] is 13.9%; in experiment [8] it was 8.18%; in [9] it was 7.33%; in experiment [10] it was 9.04%; in [11] it was 8.93%; in experiment [12], 2.49%. Besides, the inhibition in experiment [13] is 6.68%; in experiment [14], 5.95%; in [15], 4.63%; in [16], 3.94%; in experiment [17] it was 6.59%; in experiment [18] it was 1.99%. The inhibition in [19] was 4.09%; in experiment [20], 6.55%.
